Assays:
Conditions in all cases: concentration: 1 μM, replicates: in singlicate; n = 1
[1] = tested on: NEK4
[2] = tested on: NEK5
[3] = tested on: NEK6
[4] = tested on: NEK7
[5] = tested on: NEK9
[6] = tested on: T1, NIK
T1 construct: gene MAP3K14

[7] = tested on: T2, NIM1
T2 construct: gene MGC42105

[8] = tested on: NLK
[9] = tested on: T3, OSR1
T3 construct: gene OXSR1

[10] = tested on: PAK1
[11] = tested on: PAK2
[12] = tested on: PAK3
[13] = tested on: PAK4
[14] = tested on: PAK6
[15] = tested on: PAK7
[16] = tested on: T4, PCTK1
T4 construct: gene CDK16

[17] = tested on: T5, PCTK2
T5 construct: gene CDK17

[18] = tested on: T6, PCTK3
T6 construct: gene CDK18

[19] = tested on: PDGFRA
[20] = tested on: PDGFRB
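Also: KINOMEscan kinase panel screen.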

| Structure (SMILES) | %Inh [1] | %Inh [2] | %Inh [3] | %Inh [4] | %Inh [5] | %Inh [6] | %Inh [7] | %Inh [8] | %Inh [9] | %Inh [10] | %Inh [11] | %Inh [12] | %Inh [13] | %Inh [14] | %Inh [15] | %Inh [16] | %Inh [17] | %Inh [18] | %Inh [19] | %Inh [20] |
| --- | --- | --- | --- | --- | --- | --- | --- | --- | --- | --- | --- | --- | --- | --- | --- | --- | --- | --- | --- | --- |
| Nc1ncnc2c1ncn2-c1ccc(Cl)cc1 [AH2635] | 0% | 12% | 0% | 0% | 0% | 89% | 27% | 0% | 0% | 4% | 0% | 7% | 0% | 0% | 6% | 0% | 0% | 0% | 38% | 86% |
| CCC(=O)c1c(-c2ccccc2)c2cc(Cl)ccc2c(=O)n1Cc1cc(S(C)(=O)=O)n(CCC(C)(C)O)n1 | 0% | 17% | 14% | 1% | 0% | 0% | 0% | 0% | 0% | 20% | 8% | 21% | 6% | 0% | 2% | 29% | 21% | 13% | 0% | 0% |
| Nc1ncnc2c1ncn2-c1cccc2ccccc12 [SKF-97184] | 0% | 0% | 0% | 0% | 0% | 2% | 13% | 0% | 0% | 3% | 56% | 0% | 0% | 0% | 0% | 0% | 100% | 10% | 0% | 7% |
| COc1cc2ncn(-c3cc(OCc4ccncc4Br)c(C(N)=O)s3)c2cc1OC [GW854278] | 0% | 2% | 0% | 0% | 0% | 25% | 10% | 0% | 0% | 1% | 14% | 0% | 8% | 12% | 16% | 0% | 14% | 5% | 39% | 58% |
| CN1C(=O)C(Nc2ccccc2)=C(c2ccccc2)C1=O [SB-300079] | 0% | 0% | 0% | 0% | 0% | 32% | 19% | 0% | 0% | 0% | 0% | 0% | 0% | 0% | 0% | 0% | 0% | 12% | 0% | 24% |
| Nc1nc(N)c2nc(-c3ccccc3)[nH]c2n1 [SKF-12778] | 8% | 10% | 5% | 9% | 6% | 0% | 0% | 2% | 22% | 0% | 0% | 0% | 13% | 0% | 5% | 5% | 0% | 0% | 0% | 14% |

Reference: paper PMC5540273 (PLoS ONE, 2017)
